Assay results as given in PubChem BioAssay (NCI).
This is part of a sample that, as a whole, favours compounds with a hit. Of some 83,000 tested, about 20% had one in any assay.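 The endpoint reported here, percent growth, reads 100 for growth as untreated, 0 for no net growth and -100 for all cells dead.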 Unmarked numbers belong to inactive results. Active and inactive are the calls of the source. Rule for the calls: active = growth percent below 10; inactive = the rest.

Tested on: HL-60(TB) leukemia
Assay: NCI-60 one-dose screen, 48 h (100 = growth as untreated, 0 = no growth, -100 = all killed)
Conditions: 10 µM unless noted

| Structure (SMILES) | growth |
| --- | --- |
| Clc1nc2ccccc2nc1CI | 93.8% |
| CCCCCCNC(=O)Oc1ccc(/C(=C(\C)c2ccc(Cl)cc2)c2ccc(OCCN(CC)CC)cc2)cc1 | 44.3% |
| CCOC(=O)c1cc2c(n1Cc1cc(OC)c(OC)c(OC)c1)-c1nc(N)sc1CCC2 | 13.2% |
| Cc1cnc(NC(=O)Nc2cc(Br)c(C)cc2OC[C@@H]2CNCCO2)cn1 | -25.3% (active) |
| Clc1ccc2sc(-c3ccccc3)nc2c1 | 86.2% |
| C/C(=C\c1ccc([N+](=O)[O-])cc1)C(=O)O | 105% |
| COC1=CC(c2ccc[nH]2)=N/C1=C\c1[nH]c(C)c(C)c1CCC(=O)OCc1ccccc1 | -39.1% (active) |
| COc1ccc(C2CC(c3cc(OC)c(OC)c(OC)c3)=NO2)cc1OCCCCOc1cc2c(cc1OC)C(=O)N1CCC[C@H]1C=N2 (some centres undefined) | 34% |
| O=C1c2cccc3c(-c4ccc5c(c4)ncn5C4CCCCC4)ccc(c23)C(=O)N1CCO | 103% |
| COc1cc(NC(C)CCCN)c2nc(C)ccc2c1Oc1ccc(F)cc1 (centres undefined) | 87.9% |
| CCCn1cnc2c1c(=O)n(CCCCC(C)=O)c(=O)n2C | 91.4% |
| Cc1c(Cn2cc(COc3ccc(Br)cc3)nn2)c(C)c(Cn2cc(COc3ccc(Br)cc3)nn2)c(C)c1Cn1cc(COc2ccc(Br)cc2)nn1 | 89.8% |
| Cc1[nH]c2ccccc2c1C1=CC(=O)C=CC1=O | 12.4% |
| Cn1cc(C(=O)c2nc(-c3c[nH]c4ccc(Br)cc34)no2)c2cc(Br)ccc21 | 82.9% |
